# Data published in the supplement of paper PMC12669032.
# “And” between values parts separate entries of the source, which are not always exact repeats. Identical values can stand only once.
# System: Fusobacterium nucleatum subsp. animalis
# Assay: growth AUC relative to DMSO control (median of replicates) (fraction); higher = more growth (less inhibition), active = hit call of the paper
# Settings: 20 µM; 24 h;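 active = AUC reduced over 20% with Padj below 0.05 in at least 2 of 3 replicates; inactive = otherwise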
# How it was run: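 Gut bacterial monocultures were grown anaerobically at 37 °C in mGAM, starting at OD600 0.05, with 20 µM compound (1% DMSO) in round-bottom 96-well plates under pierced gas-permeable seals. OD600 was read hourly for 24 h. Area under the growth curve (minimum OD set to 0) was normalised to the plate median of DMSO controls, or to row and column medians on the industrial chemical plate. The value is the median of three biological replicates grown on separate days.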
row,SMILES,growth AUC
1,COP(N)(=O)SC (centres undefined),1.11 (inactive)
2,COc1cc(OC)n2nc(S(=O)(=O)Nc3c(Cl)ccc(C)c3Cl)nc2n1,0.9 (inactive)
3,CC(C)N(C(=O)SCC(Cl)=C(Cl)Cl)C(C)C,1.01 (inactive)
4,O=S(=O)(c1ccc(O)cc1)c1ccc(O)cc1,0.977 (inactive)
5,CN(C)NC(=O)CCC(=O)O,0.956 (inactive)
6,CCN(CC)c1nc(C)cc(OP(=S)(OC)OC)n1,0.996 (inactive)
7,Clc1cccc(Cl)c1Cl,1 (inactive)
8,CCN(CC)C(=S)[S-].O.O.O.[Na+],1.09 (inactive)
9,C#CCC1=C(C)C(OC(=O)C2C(C=C(C)C)C2(C)C)CC1=O (centres undefined),1.06 (inactive)
10,CCOc1ccccc1OS(=O)(=O)NC(=O)Nc1nc(OC)cc(OC)n1,1 (inactive)
11,CNC(=O)Oc1cc(C)cc(C(C)C)c1,0.907 (inactive)
12,CCCCN(CC)c1c([N+](=O)[O-])cc(C(F)(F)F)cc1[N+](=O)[O-],1.04 (inactive)
13,O=C(O)CCl,0.929 (inactive)
14,CC[C@H](C)[C@H]1O[C@]2(C=C[C@@H]1C)C[C@@H]1C[C@@H](C/C=C(\C)[C@@H](O[C@H]3C[C@H](OC)[C@@H](O[C@H]4C[C@H](OC)[C@@H](NC)[C@H](C)O4)[C@H](C)O3)[C@@H](C)/C=C/C=C3\CO[C@@H]4[C@H](O)C(C)=C[C@@H](C(=O)O1)[C@]34O)O2.O=C(O)c1ccccc1,0.758 (inactive)
15,CON(C)C(=O)Nc1ccc(Cl)c(Cl)c1,0.936 (inactive)
16,CCCCOC(=O)[C@@H](C)Oc1ccc(Oc2ccc(C#N)cc2F)cc1,1.01 (inactive)
17,Clc1cc(Cl)c(Cl)c(Cl)c1,0.957 (inactive)
18,CN(C)C(=O)Nc1cccc(C(F)(F)F)c1,1.05 (inactive)
19,CN(C)C(=O)Nc1cccc(OC(=O)NC(C)(C)C)c1,1.07 (inactive)
20,CCOP(=O)(NC(C)C)Oc1ccc(SC)c(C)c1 (centres undefined),0.903 (inactive)

row,SMILES,growth AUC
1,ClCC(Br)CBr (centres undefined),0.995 (inactive)
2,O=[N+]([O-])c1c(Cl)c(Cl)cc(Cl)c1Cl,0.983 (inactive)
3,CCS(=O)c1c(C#N)nn(-c2c(Cl)cc(C(F)(F)F)cc2Cl)c1N (centres undefined),1.04 (inactive)
4,CNC(=O)Oc1cccc2c1OC(C)(C)C2O (centres undefined),1.15 (inactive)
5,CCOP(=O)(SC(C)CC)N1CCSC1=O (centres undefined),1.01 (inactive)
6,CCOP(=O)(OCC)ON1C(=O)c2cccc3cccc(c23)C1=O,0.961 (inactive)
7,O=C(O)C(F)(F)C(F)(F)C(F)(F)C(F)(F)C(F)(F)C(F)(F)F,0.955 (inactive)
8,O=S1OC[C@@H]2[C@H](CO1)[C@]1(Cl)C(Cl)=C(Cl)[C@@]2(Cl)C1(Cl)Cl (some centres undefined),0.927 (inactive) and 0.887 (inactive)
9,O=C(O)c1ccccc1C(=O)Nc1cccc2ccccc12,1.06 (inactive)
10,CCCCN(CCCC)SN(C)C(=O)Oc1cccc2c1OC(C)(C)C2,1.02 (inactive)
11,C[n+]1ccc(-c2cc[n+](C)cc2)cc1.O.[Cl-].[Cl-],0.937 (inactive)
12,CCC(C)(CC)c1cc(NC(=O)c2c(OC)cccc2OC)on1,0.986 (inactive)
13,CNC(=O)Oc1cc(C)c(SC)c(C)c1,0.984 (inactive)
14,COC(=O)C(C)(Cl)Cl,1.03 (inactive)
15,Cc1cc(Cl)ccc1N=CN(C)C,0.978 (inactive)
16,Nc1cc(Cl)cc(Cl)c1,1.13 (inactive)
17,CCCCCCCCCc1ccc(O)cc1,0.989 (inactive)
18,COc1c(Cl)ccc(Cl)c1Cl,1.04 (inactive)
19,CC(C)(C)c1cc([N+](=O)[O-])cc([N+](=O)[O-])c1O,0.638 (inactive)
